Inconclusive results are not listed. Activity calls are given as the source filed them. Rule for the calls: active = hit-call score of the fitted dose curve at least 0.9, where 1 is the maximum; inconclusive = response in the unintended direction; inactive = score below 0.9.
What follows are compounds tested against human Matrix Metalloproteinase-9 (MMP9), MMP9 (gene 4318) (UniProt P14780) (assay: NVS_ENZ_hMMP9: NovaScreen (NVS) Enzymatic Assay for human Matrix Metalloproteinase-9 (MMP9) (AID 2283190);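 note: cell-free recombinant MMP9 protease activity read by fluorescent substrate signal; active means inhibition seen as loss of fluorescence signal versus DMSO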).
Summary of the method: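 Extracted enzyme, fluorescent substrate, 1 h post-dose read. Single conc 25 uM in duplicate, then concentration series for actives. Activity = signal loss relative to DMSO negative control.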

Sequence of human Matrix Metalloproteinase-9 (MMP9), MMP9 (gene 4318) (P14780 whole entry, looked up): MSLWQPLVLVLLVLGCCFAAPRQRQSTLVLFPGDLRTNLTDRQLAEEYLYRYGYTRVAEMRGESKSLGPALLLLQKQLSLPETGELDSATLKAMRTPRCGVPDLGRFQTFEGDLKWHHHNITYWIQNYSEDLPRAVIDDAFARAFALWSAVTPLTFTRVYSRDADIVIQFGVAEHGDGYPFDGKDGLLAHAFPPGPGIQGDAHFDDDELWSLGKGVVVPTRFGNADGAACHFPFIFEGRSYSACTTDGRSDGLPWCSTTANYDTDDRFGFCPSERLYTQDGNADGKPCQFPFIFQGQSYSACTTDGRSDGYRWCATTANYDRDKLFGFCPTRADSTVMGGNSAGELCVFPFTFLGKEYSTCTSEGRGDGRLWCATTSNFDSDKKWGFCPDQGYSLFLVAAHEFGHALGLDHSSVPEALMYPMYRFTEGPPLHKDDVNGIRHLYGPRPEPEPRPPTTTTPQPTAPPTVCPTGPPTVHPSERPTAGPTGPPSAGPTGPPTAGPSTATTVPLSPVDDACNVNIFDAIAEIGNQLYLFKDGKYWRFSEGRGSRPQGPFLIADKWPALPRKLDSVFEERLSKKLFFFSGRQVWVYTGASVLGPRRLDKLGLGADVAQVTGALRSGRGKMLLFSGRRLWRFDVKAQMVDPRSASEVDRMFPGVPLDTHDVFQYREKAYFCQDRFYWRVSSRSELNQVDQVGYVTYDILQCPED

SMILES | AC50 | outcome
CCCCCCCO | 0.197 µM (active) | 
CCCCC(C=O)CC (configuration not stated) | 5.82 µM (active) | 
Cc1c(O)cccc1O | 25.5 µM (active) | 
CCc1occc(=O)c1O | 6.98 µM (active) | 
C=C(C)OC(C)=O | 9.44 µM (active) | 
CCCCOCCOCCOC(C)=O | 1.23 µM (active) | 
COc1ccc(C(=O)/C(Br)=C\C(=O)O)cc1 | 4.96 µM (active) | 
CC=C(C)C=CC=C(C)C | 4.96 µM (active) | 
O=C(Oc1ccccc1)c1ccccc1C(=O)Oc1ccccc1 | 9.17 µM (active) | 
CC(C)(CO)COC(=O)C(C)(C)CO | 9.37 µM (active) | 
CCOC(=O)C1=NOC(c2ccccc2)(c2ccccc2)C1 | 2.32 µM (active) | 
CCCCCCOC(=O)CCCCC(=O)OCCCCCC | 7.16 µM (active) | 
CCCCOC(=O)CCC(C)=O | 6.97 µM (active) | 
CCC(C)(O)CCCC(C)C (configuration not stated) | 0.972 µM (active) | 
CC(C)C(=O)OCCOc1ccccc1 | 7.19 µM (active) | 
OCCCc1ccccc1 |  | inactive
CC(C)c1cccc(C(C)C)c1N | 6.9 µM (active) | 
C=CCCCCCCCCC=O | 5.07 µM (active) | 
CCCCCCCC(=O)OCC(COC(=O)CCCCCCC)OC(=O)CCCCCCC | 4.96 µM (active) | 
CC(C)CCCCCOC(=O)CS | 5.63 µM (active) | 
Cc1ccc(S(=O)(=O)N=C=O)cc1 | 7.22 µM (active) | 
CCCSSCCC | 6.62 µM (active) | 

Reference: PubChem BioAssay (EPA / NIEHS)
